Only some compounds are listed: those with a hit (about 6% of all), similar ones and a draw of the others.
D1 ag = Allosteric Agonists of the Human D1 Dopamine Receptor: qHTS; AID 504660, 2011; HEK293 T-REx D1 cells, calcium flux, agonist mode; activation, % at 2 µM; hit rate 1% among 360,000; in the data active = activation above about 30%; also: 0% is about no effect
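Agonism was scored from calcium flux recorded over 180 s (1 read/s) after pintool compound addition, following a 10-cycle baseline. Cells were inducible force-coupled HEK293 TREx D1, plated overnight at 30 C and loaded with no-wash calcium dye.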
D1 antagonist = Antagonist of Human D 1 Dopamine Receptor: qHTS; activity change, negative = inhibition, % at 10 µM; hit rate 3.2% among 360,000; D(1A) dopamine receptor (Homo sapiens), P21728; HEK293 TREx D1 cells, calcium flux, dopamine EC80; hits give low values; in the data active = activity change below about -30%; also: % is scaled to controls: 0 for no effect and ±100 for the full control effect
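HEK293 T-REx cells expressing inducible, force-coupled D1 receptor; no-wash Ca dye, 30–90 min RT. Cmpd → 180 s read at 1 Hz → EC80 DA → 180 s read.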
D1 PAM = Potentiators of Human D1 Dopamine Receptor: qHTS; D(1A) dopamine receptor (Homo sapiens), P21728; HEK293 TREx D1 cells, calcium flux, dopamine EC20 potentiation; AID 504651, 2011; potentiation, % at 10 µM; hit rate 0.036% among 360,000; in the data active = potentiation above about 30%; also: 0% is about no effect
D3 antag = qHTS of D3 Dopamine Receptor Antagonist: qHTS. D(3) dopamine receptor (Homo sapiens), P35462. D3R cells, DiscoveRx beta-arrestin luminescence, antagonist mode; hits give low values. max response, negative = inhibition, %. hit rate 2.5% among 360,000. AID 652054, 2013; in the data active = max response below about -50%; also: % is scaled to controls: 0 for no effect and ±100 for the full control effect
Target sequence (P35462 whole entry, looked up): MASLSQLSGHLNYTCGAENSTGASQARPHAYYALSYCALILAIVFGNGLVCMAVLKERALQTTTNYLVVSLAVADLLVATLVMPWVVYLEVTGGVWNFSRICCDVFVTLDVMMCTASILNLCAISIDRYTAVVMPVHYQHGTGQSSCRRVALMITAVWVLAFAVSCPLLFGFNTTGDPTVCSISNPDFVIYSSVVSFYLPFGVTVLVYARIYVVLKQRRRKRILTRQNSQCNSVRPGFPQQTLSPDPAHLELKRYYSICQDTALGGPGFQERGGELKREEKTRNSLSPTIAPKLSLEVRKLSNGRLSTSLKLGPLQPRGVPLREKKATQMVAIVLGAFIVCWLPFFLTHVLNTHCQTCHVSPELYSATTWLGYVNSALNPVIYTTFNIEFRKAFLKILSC
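Cells expressing the human receptor were seeded at 1500 cells/well, incubated overnight at 37 degrees C in 5% CO2, then exposed to library compounds with dopamine controls for 90 minutes at 37 degrees C before luminescent detection.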
D3 ag = qHTS of D3 Dopamine Receptor Agonist: qHTS; max activation, %; AID 652048, 2013; hit rate 0.58% among 410,000; D3R DiscoveRx beta-arrestin cells, luminescence, 90 min; in the data active = max activation above about 30%; also: 0% is about no effect
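Agonist-mode cell screen: cells plated at 1500/well and incubated overnight at 37 °C, then exposed to library compounds for 90 min at 37 °C. Detection reagent was added for 30–60 min at room temperature, and luminescence was read.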
The depositor's hits bear a star.

Screening CCNc1cccc2c1C(=O)N(C)C2=O returned D1 ag 20, D1 antagonist 11, D1 PAM 8, D3 antag 4 and D3 ag 5.
`Cc1cccc(NC(=O)CCCc2ccccc2)c1` gave D1 ag 3, D1 antagonist -58*, D1 PAM -5, D3 antag 4 and D3 ag 7.
Screening Cn1nnc(NC(=O)c2ccco2)n1 returned D1 ag 1, D1 antagonist -1, D1 PAM -2, D3 antag 11 and D3 ag 1.
`Cc1ccc(Cl)cc1-n1ncc2c(N3CCN(Cc4ccccc4)CC3)ncnc21` gave D1 ag -2, D1 antagonist -45*, D1 PAM -2 and D3 ag -4.
`CCCS(=O)(=O)N1CCC(C(=O)NCCOC)CC1` gave D1 ag -1, D1 antagonist 0, D1 PAM 1 and D3 ag -19.
Screening CCN(CC)CCN(Cc1cc2cc(C)c(C)cc2[nH]c1=O)C(=S)NCc1ccco1 returned D1 ag 4, D1 antagonist -12, D1 PAM 7, D3 antag -72* and D3 ag -27.
`O=C(Cn1cc2c(n1)CCCC2)NCCCN1CCN(c2ccccc2F)CC1` gave D1 ag 0, D1 antagonist -35*, D1 PAM -8, D3 antag -83* and D3 ag 1.
O=S(=O)(c1ccc(Cl)cc1)N(CCCN1CCOCC1)Cc1cccs1 was read as D1 ag 1, D1 antagonist -11, D1 PAM -8, D3 antag -80* and D3 ag -7.
`O=c1oc(Cl)c(Cl)c2ccccc12` gave D1 ag -1, D1 antagonist 10, D1 PAM 0, D3 antag -74* and D3 ag -36.
Cn1nnc(NC(=S)NC(=O)Cc2ccccc2)n1 was read as D1 ag 2, D1 antagonist -6, D1 PAM 5, D3 antag -64* and D3 ag -12.
For CCSc1ncc(Cl)c(C(=O)Nc2nc3ccc(S(C)(=O)=O)cc3s2)n1 the results were D1 ag 6, D1 antagonist 8, D1 PAM 2 and D3 ag 1.
Cc1ccc(C(=O)O)cc1Nc1nc2ccccc2n2nnnc12 was read as D1 ag 1, D1 antagonist -3, D1 PAM 1 and D3 ag -2.
Screening CCCOc1ccc(C(=O)NCC(c2cccs2)N(C)C)cc1 (centres undefined) returned D1 ag 3, D1 antagonist 1, D1 PAM -12, D3 antag -2 and D3 ag -3.
CCOC(=O)C1CCN(Cc2ccc(OC)cc2OC)CC1 was read as D1 ag -1, D1 antagonist -1, D1 PAM -2, D3 antag -6 and D3 ag -11.
Cc1ccc(CNC(=O)NC2COc3ccccc3C2)cc1 (centres undefined) was read as D1 ag 0, D1 antagonist 5, D1 PAM -1 and D3 ag -17.
`CCCn1c2ccccc2c2cnn(CC(=O)N(CCCOC)Cc3ccco3)c(=O)c21` gave D1 ag -1, D1 antagonist 5, D1 PAM 6 and D3 ag 2.
`Cc1ccc(S(=O)(=O)NCCC2=CCCCC2)cc1` gave D1 ag 8, D1 antagonist -22, D1 PAM -4, D3 antag -2 and D3 ag -3.
For COc1cc(-c2noc(-c3ccc(N(C)C)c([N+](=O)[O-])c3)n2)cc(OC)c1OC the results were D1 ag 12, D1 antagonist -24, D1 PAM -4 and D3 ag 13.
`COc1ccccc1NC(=O)CN1CCC(n2c(C)nc3cc(F)ccc32)CC1` gave D1 ag 2, D1 antagonist 8, D1 PAM -11, D3 antag 19 and D3 ag 1.
For O=C(Nc1ccncc1)c1cc(-c2ccccc2)nc2ccccc12 the results were D3 antag 132 and D3 ag 4.
For O=C(c1ccco1)N1CCCC(N2CCN(c3ccccc3F)CC2)C1 (centres undefined) the results were D1 ag 1, D1 antagonist -9, D1 PAM 0, D3 antag inconclusive and D3 ag -12.
For CC(C)CNC(=O)C(=O)NCCC1CCCCN1S(=O)(=O)c1cccs1 (centres undefined) the results were D1 ag 1, D1 antagonist -4, D1 PAM 1, D3 antag 5 and D3 ag -2.
`O=C(CC(c1cccs1)N1Cc2ccccc2C1=O)Nc1ccccc1F` (centres undefined) gave D1 ag 3, D1 antagonist 2, D1 PAM -1 and D3 ag -5.
For CC(C)c1nn2c(=O)cc(COC(=O)c3cccc(NC(=O)c4ccccc4F)c3)nc2s1 the results were D1 ag 3, D1 antagonist 18, D1 PAM -1 and D3 ag 6.
Screening COC(=O)CN1C(=O)S/C(=C/c2ccc(N3CCCCC3)o2)C1=O returned D1 ag 57*, D1 antagonist 7, D1 PAM 6, D3 antag inconclusive and D3 ag 4.
For Cc1ccc(C2=CC(c3ccccc3F)n3c(nc4ccccc43)N2)cc1C (centres undefined) the results were D1 ag 13, D1 antagonist -2, D1 PAM -5 and D3 ag -18.
`Cc1ccc(C)c(S(=O)(=O)C(C#N)c2nc3ccccc3nc2N2CCCC2)c1` (centres undefined) gave D1 ag 34*, D1 antagonist -8, D1 PAM -2, D3 antag 3 and D3 ag -1.
For Cc1cccc(N2CCN(c3nc4ccc(C(=O)c5ccccc5)cc4n4cnnc34)CC2C)c1 (centres undefined) the results were D1 ag 2, D1 antagonist 0, D1 PAM 0 and D3 ag -2.
For CN(CC/C=C1/c2ccccc2CSc2ccccc21)CCCO the results were D1 ag 31*, D1 antagonist -30, D1 PAM -8, D3 antag inconclusive and D3 ag -17.
CCOc1ccccc1N(CC(=O)N1CCCCCC1)S(C)(=O)=O was read as D1 ag -2, D1 antagonist 16, D1 PAM 0, D3 antag -18 and D3 ag 1.
`CC1CCCN(CC(=O)Nc2cccc([N+](=O)[O-])c2)C1` (centres undefined) gave D1 ag 1, D1 antagonist 10, D1 PAM -6, D3 antag 0 and D3 ag -29.

Assay outcomes (PubChem BioAssay)
